# From PubChem
# Most compounds without a hit are left out; they make up all but 10% or so of the library.
# MCF10A rereplic: inducers of DNA re-replication in MCF 10A breast cells; Potency, µM (series often up to 46.1 µM), for inactives: at the highest dose activity, positive = re-replication, most hits filed as activators; 2.9% of 350,000 active; MCF 10A DNA re-replication, Hoechst nuclear intensity, 48 h; also: % of control where 0% means no effect; nearly all actives have a fitted effect of over 50% in size
# SW480 rerep: inducers of DNA re-replication in SW480 colon cancer cells; Potency, µM (top dose mostly 46.1 µM), inactives show at the highest dose re-replication activation, most hits filed as activators; SW480 DNA re-replication, Hoechst DNA content imaging, 48 h; 1.8% of 340,000 active; AID 624297; also: % of control where 0% means no effect; nearly all actives have a fitted effect of over 55% in size
#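 SW480 cells exposed to compounds for 48 hr at 37 C, 5% CO2, then Hoechst-stained 40 min. Nuclear DNA content imaged by fluorescence scanning (405 nm excitation, 500-530 nm emission); re-replication scored as increased high-intensity nuclei.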
# RORg inh: blocks mouse ROR gamma transcriptional activity; Drosophila S2 Gal4-RORgamma UAS-luciferase reporter, 20 h; Potency, µM (titrated, usually from 53.6 µM), for inactives: top-dose activity change, negative = inhibition, actives largely listed as inhibitors; 5.4% of 310,000 active; AID 2551; also: % is scaled to controls: 0 for no effect and ±100 for the full control effect; nearly all actives have a fitted effect of over 60% in size
# Target sequence (P51450 whole entry, looked up, the tested form may be a part): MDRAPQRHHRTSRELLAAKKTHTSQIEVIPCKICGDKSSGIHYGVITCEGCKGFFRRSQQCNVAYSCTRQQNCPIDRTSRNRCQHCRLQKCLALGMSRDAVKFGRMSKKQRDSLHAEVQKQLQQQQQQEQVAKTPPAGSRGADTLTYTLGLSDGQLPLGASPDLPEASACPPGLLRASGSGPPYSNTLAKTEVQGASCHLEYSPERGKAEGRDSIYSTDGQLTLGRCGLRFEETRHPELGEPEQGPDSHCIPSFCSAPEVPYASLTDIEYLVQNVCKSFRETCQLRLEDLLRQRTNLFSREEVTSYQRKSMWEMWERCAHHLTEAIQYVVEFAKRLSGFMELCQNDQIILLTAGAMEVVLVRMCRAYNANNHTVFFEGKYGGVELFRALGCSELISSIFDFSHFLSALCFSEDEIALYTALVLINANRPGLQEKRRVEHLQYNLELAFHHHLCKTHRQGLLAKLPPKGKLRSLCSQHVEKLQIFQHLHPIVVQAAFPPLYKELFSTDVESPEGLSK
#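 A Gal4/UAS one-hybrid system in insect cells: metallothionein-promoter Gal4–ROR gamma fusion plus Photinus luciferase reporter. Copper sulfate 700 uM final, 20 hr ambient incubation, luminescent detection after 10 min with reagent.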
# Gal4-VP16 FLuc: counter-screen for ROR gamma inhibitors: Gal4-VP16 reporter | Drosophila S2 Gal4-VP16 UAS-luciferase, luminescence, 20 h | Potency, µM (series often up to 53.6 µM), without a hit: at the top dose activity, negative = inhibition, hits mostly inhibitors | 3.5% of 310,000 active;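 also: Gal4-VP16 expression switched on by copper sulfate through the metallothionein promoter; % is scaled to controls: 0 for no effect and ±100 for the full control effect; nearly all actives have a fitted effect of over 50% in size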
# ELG1 repair inh: ELG1-dependent DNA repair inhibition | HEK293T ELG1-luciferase reporter, luminescence, 16 h; DNA damage induced by 5-fluorouridine | Potency, µM (doses to about 46.1 µM), without a hit: at the highest dose activity change, negative = inhibition, hits mostly inhibitors | 2.3% of 330,000 active | AID 504467; also: % is scaled to controls: 0 for no effect and ±100 for the full control effect; nearly all actives have a fitted effect of over 55% in size
#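 Luminescence from the luciferase reporter, measured 30 min after ONE-Glo reagent at room temperature, was the read-out. Beforehand, 2,000 cells per well were exposed for 16 hr at 37 °C to 5-fluorouridine together with compound or vehicle.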
# An asterisk follows results filed as active; ? = inconclusive; nt = no result shown; [ ] = remark or other dose. Calls follow the shape of the dose curve; as a rule, active = well fitted curve in the direction sought with a large enough effect; inconclusive = small, poorly fitted or top-dose-only effect, or another doubt; inactive = no such curve, though single readings can be large; an effect the other way counts as inactive or inconclusive. Potency is read from the fitted curve at half-maximal effect.
SMILES,MCF10A rereplic,SW480 rerep,RORg inh,Gal4-VP16 FLuc,ELG1 repair inh
O=C(Nc1ccccc1)Nc1cc(Cl)cc(Cl)c1,?,16.3%,?,?,0.0%
Cc1sc(N2CCN(S(=O)(=O)c3ccc4c(c3)NC(=O)CO4)CC2)nc1-c1ccccc1,2.9%,?,3.7%,-7.0%,7.3%
CC(=O)c1c(N2CCN(c3cccc(Cl)c3)CC2)nc(=S)n(-c2ccccc2)c1C,-3.9%,-1.6%,20µM*,?,-12.9%
COc1cc(/C=N/n2c(C3CCCCC3)n[nH]c2=S)cc(OC)c1O,10.1%,-0.2%,-31.3%,-4.2%,?
Nc1nc(-c2ccccn2)nc(N)c1Cc1c(F)cccc1Cl,?,?,2.82µM*,11.2µM*,?
CCOC(=O)c1cnc2nc(N3CCOCC3)nn2c1N,?,?,37.8%,-21.1%,?
COC(=O)Cc1ccc(NC(=S)NCc2ccc(OC)cc2)cc1,-3.2%,1.7%,?,0.6%,-4.7%
Cc1ccc(S(=O)(=O)Nc2ccc(NC(=O)c3ccc(F)cc3)cc2)cc1,-0.4%,-116.1%,9.6%,-8.9%,?
CN(C)C(=O)c1ccc(NC(=O)COC(=O)C2=COCCO2)cc1,?,-4.9%,nt,nt,0.5%
O=C(Cc1ccc(-n2cccc2)cc1)NCc1ccccc1Cl,4.11µM*,18.4µM*,36.2%,4.9%,-15.3%
CCOC(=O)c1c(CN(C)C)n(-c2ccccc2)c2cc(Br)c(OC)cc12,?,?,25.5%,-14.6%,-0.5%
C#CCN1C=C(C(=O)OCC)C(C)N(Cc2ccccc2I)S1(=O)=O (stereo unspecified),23.1µM*,1.3µM*,nt,nt,?
O=C(C#Cc1ccccc1)c1cccc([N+](=O)[O-])c1,2.91µM*,7.31µM*,5.62µM*,6.31µM*,?
CCOC(=O)CCCc1ccc(/C(C)=N/NC(N)=S)cc1,20.1%,-1.1%,?,?,9.2µM*
CN(C)c1ccc(C(C[N+](=O)[O-])c2c(N)n(C)c(=O)n(C)c2=O)c(F)c1C#N (stereo unspecified),3.66µM*,?,6.31µM*,11.2µM*,-8.0%
O=P(OC1CCCCC1)(OC1CCCCC1)C(Nc1ccccc1)c1cccnc1 (stereo unspecified),?,-63.4%,10.4%,3.0%,?
O=C(NCCCN1CCOCC1)c1cn(-c2ccccc2)nc1-c1ccc(Br)cc1,7.7%,3.0%,nt,nt,?
CCCn1nc(NC(=O)COC)c2cc3cc(C)ccc3nc21,1.6%,-0.3%,-1.0%,5.2%,28.4%
CCn1nc(C)cc1C(=O)N1CCCC(C(=O)c2ccccc2SC)C1 (stereo unspecified),-0.1%,5.0%,44.0%,-22.4%,-4.0%
O=c1c2cn[nH]c2[nH]c(=S)n1-c1ccccc1,-1.8%,-3.6%,-25.7%,5.3%,10.8%
c1cc(Nc2ncnc3sccc23)cc(-c2nnc3n2CCCCC3)c1,-1.8%,-0.3%,0.4%,-1.7%,23.1µM*
CSc1ccc(C2NC(=O)c3ccccc3N2)cc1 (stereo unspecified),16.4µM*,9.2µM*,nt,nt,nt
CCOC(=O)C1(Cc2ccc(Cl)cc2)CCN(CCCn2cccn2)CC1,14.9%,9.6%,-18.6%,-3.8%,1.8%
COc1ccc(Cn2cc3c(-c4ccc(F)cc4)nnc-3c3cc(OC)c(OC)cc32)cc1,?,?,-29.7%,-3.2%,?
Cc1ccccc1C(=O)NC(=S)Nc1ccccc1N1CCCC1,4.3%,2.6%,7.08µM*,-25.9%[10 µM],0.4%
SMILES,MCF10A rereplic,SW480 rerep,RORg inh,Gal4-VP16 FLuc,ELG1 repair inh
N#CCc1c(C#N)c(N)nc(N2CCN(Cc3ccc4c(c3)OCO4)CC2)c1C#N,16.4µM*,8.9%,-16.9%,-6.9%,18.4µM*
COc1ccc(N2C(=O)CC(N(CCc3ccc(OC)c(OC)c3)C(=S)Nc3ccccc3)C2=O)cc1 (stereo unspecified),?,1.3%,?,0.794µM*,17.1%
O=C(c1cccs1)N1C(=O)c2cccc3cccc1c23,-0.4%,15.1%,7.9%,2.3%,-5.7%
O=C(N/N=C/C=C/c1ccccc1)C(O)c1ccccc1 (stereo unspecified),?,-3.4%,nt,nt,nt
COc1ccc(NC(=O)c2nnn(CC(=O)Nc3ccc4c(c3)OCO4)c2N)c(OC)c1,-1.3%,-12.2%,9.8%,-2.2%,?
C#CCOCCOCCOCCNc1nc(N2CCN(C(=O)CCCCCCCCCCNC(=O)[C@H](CCCCN)n3cc(C[C@@H](C)CC)nn3)CC2)nc(N2CCN(C(=O)CCCCCCCCCCNC(=O)[C@H](CCCCN)n3cc(C[C@@H](C)CC)nn3)CC2)n1,18.4µM*,-7.6%[9.22 µM],nt,nt,nt
Cn1c(=O)c(C(=O)COc2ccc(F)cc2Cl)c(N)n(Cc2ccccc2)c1=O,12.4%,?,32.1%,-6.2%,23.1µM*
CCN(CC)S(=O)(=O)c1ccc(Cl)c(NC(=O)COC(=O)c2c(C)noc2C)c1,5.4%,3.3%,26.5%,-2.9%,18.4µM*
